# A number with no mark means an inactive call. Results filed as inconclusive are left out. Where a call stands in place of a potency, no number is given. Activity calls are given as the source filed them. Unless noted, calls follow the shape of the dose curve; as a rule, active = well fitted curve in the direction sought with a large enough effect in the repeat runs; inconclusive = weak or mixed curves; inactive = no such curve, though single readings can be large; an effect the other way counts as inactive or inconclusive.
# Key:
# [1] = qHTS assay to identify small molecule agonists of the estrogen receptor alpha (ER-alpha) signaling pathway in the presence of an antagonist - cell viability counter screen (AID 1259386);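 also: cells exposed to compounds for 22 h at 37 °C before the viability read; nearly all actives have a fitted effect of over 30% in size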; also: potency is read from the fitted curve at half-maximal effect
# Method in brief: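 Using estrogen-depleted VM7Luc4E2 cells, the 15-concentration compound series was applied together with 10.0nM ICI-182,780 and incubated 22hr at 37C/5% CO2. Cell viability was then scored by CellTiter-Fluor.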
# [2] = molecular target: Progesterone receptor (Homo sapiens) (UniProt P06401); test: qHTS assay to identify small molecule agonists of the progesterone receptor (PR) signaling pathway (AID 1346784; calls by dose curve; also: nearly all actives have a fitted effect of over 30% in size)
# Method in brief: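 HEK 293T PR-UAS-bla reporter cells, 2% charcoal-stripped FBS; 6 hr settle at 37C/5% CO2, compound (DMSO) 16 hr, LiveBLAzer B/G FRET substrate 2 hr RT, fluorescence intensity read.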
# [3] = qHTS assay to identify small molecule antagonists of the TGF-beta/Smad signaling pathway - cell viability counter screen (AID 1346824); also: nearly all actives have a fitted effect of over 50% in size
# Method in brief: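 Cytotoxicity counter-screen run in the same wells as the beta-lactamase Smad reporter read: CellTiter-Glo luminescence after 30 min at room temperature. HEK 293T SBE-bla cells had 5 hr compound exposure at 37 C with TGF-beta1 (0.25 ng/mL stock).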
# [4] = qHTS assay to identify small molecule agonists of the TGF-beta/Smad signaling pathway - cell viability counter screen (AID 1346829); also: top concentration of the series differs between compounds; nearly all actives have a fitted effect of over 45% in size
# Method in brief: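 Same-well cytotoxicity: CellTiter-Glo added after the 2 hr room-temperature beta-lactamase substrate step, luminescence measured 30 min later; cells had 5 hr of compound at 37 C.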
# [5] = qHTS assay to identify small molecule agonists of the TGF-beta/Smad signaling pathway (AID 1346859; active = well fitted activation curve with a large enough effect in the signal ratio in the repeat runs, not every such curve was filed as active; the % refers to the signal ratio; also: series mostly up to about 77 µM)
# Method in brief: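 Read-out: fluorescence at 460 and 530 nm (405 nm excitation) after a 2 hr room-temperature incubation with beta-lactamase FRET substrate. SBE-bla HEK 293T cells had been treated with test compounds for 5 hr at 37 C.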
# [6] = molecular target: Thyrotropin-releasing hormone receptor (Homo sapiens) (UniProt P34981); test: qHTS assay to identify small molecule antagonists of the thyrotropin-releasing hormone receptor (TRHR) signaling pathway (AID 1346877; active = well fitted inhibition curve with a large enough effect in the repeat runs, not every such curve was filed as active; also: series mostly up to about 51 µM)
# Method in brief: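 Calcium signal in dye-loaded TRHR/HEK293 cells; compounds added 5 min before TRH (1 nM final); fluorescence monitored 3 min at 1 s steps.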
# [7] = molecular target: Thyrotropin-releasing hormone receptor (Homo sapiens) (UniProt P34981); test: qHTS assay to identify small molecule agonists of the thyrotropin-releasing hormone receptor (TRHR) signaling pathway (AID 1346891; calls by dose curve;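 also: HEK293 cells expressing TRHR with calcium dye readout; series mostly up to about 58 µM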)
# Method in brief: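 HEK293/TRHR cells, 1500 per well, 18 h 37 °C; Ca dye 2 h 37 °C; pin-tool compound addition (agonist mode); kinetic fluorescence 3 min, 1 s reads; 15 concentrations, triplicate.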
# [8] = Caspase-3/7 induction in HepG2 cells by small molecules, qHTS assay (AID 1346978); also: nearly all actives have a fitted effect of over 15% in size
# Method in brief: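 Caspase-3/7 induction was measured by Caspase-Glo 3/7 luminescence (30 min, room temperature) after a 17 hr compound exposure of wild-type HepG2 cells seeded at 2,000 per well and pre-incubated 5 hr.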
# [9] = Caspase-3/7 induction in CHO-K1 cells by small molecules, qHTS assay (AID 1346980); also: nearly all actives have a fitted effect of over 15% in size
# Method in brief: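 Luminescent Caspase-Glo 3/7 read (30min, room temperature) quantified apoptosis induction. Cells were wild-type CHO-K1, treated with compound for 17hr at 37 C and 5% CO2.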
# [10] = molecular target: Nuclear receptor subfamily 1 group I member 2 (Homo sapiens) (UniProt O75469); test: Human pregnane X receptor (PXR) small molecule agonists, qHTS assay (AID 1346982); also: nearly all actives have a fitted effect of over 35% in size; also: potency is read from the fitted curve at half-maximal effect
# Method in brief: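 Tox21 qHTS; PXR-Luc HepG2; compounds pinned from DMSO; 24 hr, 37 C; ONE-Glo luciferase detection, 30 min room temperature.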
# [11] = molecular target: Cytochrome P450 2D6 (Homo sapiens) (UniProt P10635); test: Cytochrome P450 Family 2 Subfamily D Member 6 (CYP2D6) small molecule antagonists: luciferase reporter qHTS assay (AID 1671196); also: nearly all actives have a fitted effect of over 50% in size; also: potency is read from the fitted curve at half-maximal effect
# Method in brief: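 Room-temperature luminescent CYP2D6 activity assay: compound preincubated 10 min with enzyme–substrate mix, NADPH-initiated reaction 1 h, detection reagent 20 min before reading.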
# [12] = Human pregnane X receptor (PXR) small molecule agonists, qHTS cell viability counter screen (AID 1346977); also: nearly all actives have a fitted effect of over 50% in size
# Method in brief: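 Fluorescence read-out (CellTiter-Fluor) of viability in PXR-Luc HepG2 cells, multiplexed with the luciferase agonist read. Compounds in DMSO added after 5hr plating; 24hr total exposure at 37C, 5% CO2.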
# [13] = Caspase-3/7 induction in CHO-K1 cells by small molecules, qHTS cell viability counter screen (AID 1346979); also: nearly all actives have a fitted effect of over 35% in size; also: potency is read from the fitted curve at half-maximal effect
# Method in brief: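 CHO-K1 wt, 1,500 cells/well; 5hr pre-incubation 37C/5% CO2; compound pin transfer (DMSO); 16hr exposure; CellTiter-Fluor added, 1hr, fluorescence read.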
# [14] = Caspase-3/7 induction in HepG2 cells by small molecules, qHTS cell viability counter screen (AID 1346981); also: series mostly up to about 92 µM; nearly all actives have a fitted effect of over 30% in size
# Method in brief: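 After a 5-hr attachment period at 37 C and 5% CO2, wild-type HepG2 cells received compounds in DMSO. Sixteen hours later CellTiter-Fluor was dispensed and the fluorescent signal quantified after a further hour.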
# [15] = qHTS assay to identify small molecule antagonists of the progesterone receptor (PR) signaling pathway - cell viability counter screen (AID 1346798); also: nearly all actives have a fitted effect of over 50% in size; also: potency is read from the fitted curve at half-maximal effect
# Method in brief: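 Luminescence readout (CellTiter-Glo, 30 min, RT) of viability in PR-UAS-bla HEK293T cells exposed to compound and R5020 agonist for 16 hr at 37C, 5% CO2; run in the same wells as the beta-lactamase reporter read.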
# [16] = qHTS assay to identify small molecule agonists of the progesterone receptor (PR) signaling pathway - cell viability counter screen (AID 1346799; calls by dose curve; also: nearly all actives have a fitted effect of over 45% in size; also: potency is read from the fitted curve at half-maximal effect)
# Method in brief: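 HEK293T PR-UAS-bla, 3,000 cells/well, 2% charcoal-stripped FBS; 6 h settle, compound 16 h at 37C/5% CO2; LiveBLAzer 2 h RT, then CellTiter-Glo 30 min RT, luminescence read.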
# [17] = molecular target: Progesterone receptor (Homo sapiens) (UniProt P06401); test: qHTS assay to identify small molecule antagonists of the progesterone receptor (PR) signaling pathway (AID 1346795; active = well fitted inhibition curve with a large enough effect in the signal ratio in the repeat runs, not every such curve was filed as active; the % refers to the signal ratio)
# Method in brief: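 Beta-lactamase reporter, HEK293T PR-UAS-bla line; 2% charcoal-stripped FBS; 6 hr pre-incubation, 37C/5% CO2. Compound + R5020 1 nM final, 16 hr. LiveBLAzer B/G FRET substrate, 2 hr RT; fluorescence intensity read.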
# [18] = molecular target: Nuclear receptor subfamily 1 group I member 2 (Rattus norvegicus) (UniProt Q9R1A7); test: Rat pregnane X receptor (rPXR) activation by small molecules, qHTS assay (AID 1346983); conditions: rPXR luciferase reporter cells, One-Glo luminescence, 24 h; max activation: active compounds read high; also: nearly all actives have a fitted effect of over 20% in size
# Method in brief: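 Luminescent readout (One-Glo luciferase, 30 min room temperature) followed 24 hr compound treatment at 37 C of rPXR cells plated 2,000 per well and preincubated 5hr; qHTS format with compounds delivered in DMSO.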
# [19] = molecular target: Nuclear receptor subfamily 1 group I member 2 (Homo sapiens) (UniProt O75469); test: Human pregnane X receptor (PXR) activation by small molecules, qHTS assay (AID 1346985); also: nearly all actives have a fitted effect of over 40% in size; also: potency is read from the fitted curve at half-maximal effect
# Method in brief: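 DPX-2 cells (HepG2 co-transfected with a PXR response element and a CYP3A4-promoter luciferase construct) were seeded at 2,000 per well, rested 5 hr at 37C, then exposed to DMSO-dissolved compounds for 24 hr. Activation was read as luciferase luminescence.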
# [20] = molecular target: Nuclear receptor subfamily 1 group I member 2 (Homo sapiens) (UniProt O75469); test: CYP3A4 induction through human pregnane X receptor (PXR) by small molecules, qHTS assay (AID 1346984); also: nearly all actives have a fitted effect of over 40% in size
# Method in brief: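 Cells (DPX-2; HepG2 with PXR element plus CYP3A4-promoter luciferase) settled 5hr, then were treated 24hr at 37C. A 3hr, 3uM-final Luciferin-IPA step preceded luminescence measurement with One-Glo.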
# Sequence of Cytochrome P450 2D6 (Homo sapiens) (P10635 whole entry, looked up): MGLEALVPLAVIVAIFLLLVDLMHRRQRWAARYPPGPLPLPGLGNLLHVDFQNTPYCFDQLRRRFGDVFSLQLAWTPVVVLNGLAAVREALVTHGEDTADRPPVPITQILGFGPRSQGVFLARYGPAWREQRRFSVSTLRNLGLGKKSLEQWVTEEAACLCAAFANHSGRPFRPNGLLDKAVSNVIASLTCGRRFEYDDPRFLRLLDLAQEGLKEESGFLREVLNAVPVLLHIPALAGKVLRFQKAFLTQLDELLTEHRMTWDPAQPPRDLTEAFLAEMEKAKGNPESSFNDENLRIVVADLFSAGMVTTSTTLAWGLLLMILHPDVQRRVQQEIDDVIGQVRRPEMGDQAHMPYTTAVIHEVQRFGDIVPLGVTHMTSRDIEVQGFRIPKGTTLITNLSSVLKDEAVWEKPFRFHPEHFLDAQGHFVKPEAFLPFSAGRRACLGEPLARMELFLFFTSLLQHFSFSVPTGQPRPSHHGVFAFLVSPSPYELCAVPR
# Sequence of Progesterone receptor (Homo sapiens) (P06401 whole entry, looked up): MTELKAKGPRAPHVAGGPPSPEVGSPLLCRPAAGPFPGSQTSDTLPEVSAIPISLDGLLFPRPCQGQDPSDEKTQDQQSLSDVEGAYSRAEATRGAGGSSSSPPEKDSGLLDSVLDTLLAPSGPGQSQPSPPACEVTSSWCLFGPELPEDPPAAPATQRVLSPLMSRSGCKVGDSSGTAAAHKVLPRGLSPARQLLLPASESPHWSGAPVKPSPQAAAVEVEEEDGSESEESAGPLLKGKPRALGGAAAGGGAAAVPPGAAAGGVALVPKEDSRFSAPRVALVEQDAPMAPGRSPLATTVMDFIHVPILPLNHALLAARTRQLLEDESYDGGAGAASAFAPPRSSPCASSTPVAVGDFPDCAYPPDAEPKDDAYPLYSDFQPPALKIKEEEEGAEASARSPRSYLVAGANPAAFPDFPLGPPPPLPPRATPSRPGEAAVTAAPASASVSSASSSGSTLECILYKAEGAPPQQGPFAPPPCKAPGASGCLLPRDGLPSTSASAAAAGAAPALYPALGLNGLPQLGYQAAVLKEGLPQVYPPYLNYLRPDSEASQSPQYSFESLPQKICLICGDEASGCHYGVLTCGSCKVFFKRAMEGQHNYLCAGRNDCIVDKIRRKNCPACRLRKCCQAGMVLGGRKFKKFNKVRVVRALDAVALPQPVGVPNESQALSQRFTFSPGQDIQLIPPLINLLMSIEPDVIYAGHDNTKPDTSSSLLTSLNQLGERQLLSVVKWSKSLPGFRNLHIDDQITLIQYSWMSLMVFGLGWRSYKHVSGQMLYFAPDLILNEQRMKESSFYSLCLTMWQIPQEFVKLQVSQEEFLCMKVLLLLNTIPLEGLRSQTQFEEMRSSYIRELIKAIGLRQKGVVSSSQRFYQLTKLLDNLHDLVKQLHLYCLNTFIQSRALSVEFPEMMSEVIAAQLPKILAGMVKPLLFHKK
# Sequence of Thyrotropin-releasing hormone receptor (Homo sapiens) (P34981 whole entry, looked up): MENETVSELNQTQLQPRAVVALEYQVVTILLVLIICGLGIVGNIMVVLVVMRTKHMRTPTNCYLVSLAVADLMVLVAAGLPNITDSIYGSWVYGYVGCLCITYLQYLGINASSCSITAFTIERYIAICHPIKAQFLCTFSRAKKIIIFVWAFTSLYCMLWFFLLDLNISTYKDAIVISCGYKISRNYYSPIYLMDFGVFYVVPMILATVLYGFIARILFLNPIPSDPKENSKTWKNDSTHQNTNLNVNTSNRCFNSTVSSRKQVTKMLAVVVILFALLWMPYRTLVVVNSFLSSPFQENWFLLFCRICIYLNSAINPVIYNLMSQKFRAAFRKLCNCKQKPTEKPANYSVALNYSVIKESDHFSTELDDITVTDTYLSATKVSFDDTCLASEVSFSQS
# Sequence of Nuclear receptor subfamily 1 group I member 2 (Homo sapiens) (O75469 whole entry, looked up): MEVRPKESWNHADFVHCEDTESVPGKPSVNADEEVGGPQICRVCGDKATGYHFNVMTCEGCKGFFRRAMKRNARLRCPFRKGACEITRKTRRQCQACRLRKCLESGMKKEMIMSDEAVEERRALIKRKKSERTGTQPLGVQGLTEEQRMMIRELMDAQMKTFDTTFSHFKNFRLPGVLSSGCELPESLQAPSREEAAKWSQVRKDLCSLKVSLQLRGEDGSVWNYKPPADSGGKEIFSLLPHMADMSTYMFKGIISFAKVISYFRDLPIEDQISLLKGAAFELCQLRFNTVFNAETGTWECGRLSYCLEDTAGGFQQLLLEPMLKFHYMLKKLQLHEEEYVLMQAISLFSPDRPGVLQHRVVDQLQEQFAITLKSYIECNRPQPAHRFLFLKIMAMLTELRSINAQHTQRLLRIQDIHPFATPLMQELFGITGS
# Sequence of Nuclear receptor subfamily 1 group I member 2 (Rattus norvegicus) (Q9R1A7 whole entry, looked up): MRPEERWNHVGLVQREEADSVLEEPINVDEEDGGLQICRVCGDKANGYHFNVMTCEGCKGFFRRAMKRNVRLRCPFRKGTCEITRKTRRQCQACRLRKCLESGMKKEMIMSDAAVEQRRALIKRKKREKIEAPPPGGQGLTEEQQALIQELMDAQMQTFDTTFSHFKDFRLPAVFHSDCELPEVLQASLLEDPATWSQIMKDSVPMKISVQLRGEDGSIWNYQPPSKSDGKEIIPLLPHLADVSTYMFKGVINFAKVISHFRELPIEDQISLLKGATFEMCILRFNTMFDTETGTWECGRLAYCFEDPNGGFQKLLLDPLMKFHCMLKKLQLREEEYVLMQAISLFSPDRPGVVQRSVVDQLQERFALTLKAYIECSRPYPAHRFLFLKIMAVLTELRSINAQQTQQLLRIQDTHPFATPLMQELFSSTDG
SMILES,Potency [1],Potency [2],outcome [3],outcome [4],outcome [5],outcome [6],Potency [7],Potency [8],outcome [9],Potency [10],Potency [11],Potency [12],Potency [13],Potency [14],Potency [15],Potency [16],Potency [17],max activation [18] [%],Potency [19],Potency [20]
CCOC(=O)N1CCC(n2c(=O)[nH]c3cc(Cl)ccc32)CC1,23.7 µM (active),inactive,inactive,inactive,inactive,inactive,inactive,inactive,inactive,inactive,inactive,,,,,,,,,
CC(Cl)C(Cl)Cl (configuration not stated),inactive,inactive,inactive,inactive,inactive,,,inactive,inactive,inactive,,inactive,inactive,inactive,,,,,,
CC[C@@H]([C@H](C)O)n1ncn(-c2ccc(N3CCN(c4ccc(OC[C@@H]5CO[C@@](Cn6cncn6)(c6ccc(F)cc6F)C5)cc4)CC3)cc2)c1=O,inactive,inactive,,,,inactive,,,,,,,7.5 µM (active),,16.8 µM (active),16.8 µM (active),,,,
CC(=N\O)/C(C)=N/O,inactive,inactive,inactive,inactive,inactive,inactive,inactive,inactive,,inactive,,inactive,inactive,inactive,,,,,,
CNC(=O)N(c1ccccc1)c1ccccc1,inactive,,inactive,inactive,inactive,inactive,,inactive,inactive,,35.7 µM (active),inactive,43.5 µM (active),inactive,inactive,inactive,inactive,,,
CCOC(=O)[C@@H](C)Oc1ccc(Oc2nc3ccc(Cl)cc3o2)cc1,inactive,inactive,inactive,inactive,inactive,inactive,inactive,inactive,inactive,61.1 µM (active),31.7 µM (active),inactive,inactive,inactive,inactive,,,,,
CC1=CC(=O)CC(C)(C)C1(O)/C=C/C(C)=C\C(=O)O (configuration not stated),inactive,inactive,inactive,inactive,inactive,,inactive,inactive,inactive,inactive,inactive,inactive,inactive,inactive,inactive,inactive,,,,
Cc1cc(OI)c(C(C)C)cc1-c1cc(C(C)C)c(OI)cc1C,inactive,inactive,inactive,,,inactive,inactive,inactive,inactive,29.8 µM (active),inactive,inactive,inactive,inactive,inactive,inactive,,0.407,15.8 µM (active),
Cc1oc(C)c(C(=O)Nc2ccccc2)c1C,inactive,inactive,,,,inactive,inactive,inactive,inactive,,56.4 µM (active),inactive,27.3 µM (active),inactive,inactive,inactive,,,,
COC(=O)CC(=O)C(C)(C)C,inactive,inactive,inactive,inactive,,,,inactive,inactive,,inactive,inactive,inactive,inactive,,,,,,
CCCCCCOC(=O)C(C)C,inactive,,inactive,inactive,inactive,,inactive,inactive,inactive,,,inactive,inactive,,inactive,inactive,inactive,,,
N#C/C(=C1/SC[C@@H](c2ccc(Cl)cc2Cl)S1)n1ccnc1,inactive,inactive,inactive,inactive,,inactive,inactive,inactive,inactive,inactive,0.219 µM (active),,,inactive,,,,,,
CCCCCCCC/C=C\CCCCCCCC(=O)OC(CO)CO,inactive,,inactive,inactive,inactive,,inactive,inactive,inactive,inactive,,inactive,inactive,,inactive,inactive,inactive,,,
COc1ccc(C(=O)c2cccc(O)c2)c(OC)c1,inactive,inactive,inactive,inactive,inactive,inactive,inactive,inactive,,61 µM (active),inactive,inactive,inactive,,,,,,,
COC(=O)Nc1nc2ccc(C(=O)c3cccs3)cc2[nH]1,inactive,inactive,inactive,inactive,inactive,,,,inactive,26.6 µM (active),38.9 µM (active),,,inactive,,,,,,
O=C(O)C(Cc1cc(I)c(O)c(I)c1)c1ccccc1 (configuration not stated),inactive,inactive,inactive,inactive,,,,inactive,,,,inactive,inactive,inactive,,inactive,,-2.03,inactive,inactive
O=C(O)c1c(O)c(-c2ccccc2)nc2ccccc12,inactive,inactive,inactive,inactive,inactive,,,inactive,inactive,,inactive,inactive,inactive,,,inactive,,,,
